# An excerpt weighted towards active compounds, which were near 7.3% of everything screened.
# HCV inh: HCV inhibition | Huh7.5.1 HCVcc-Cre infection, luciferase reporter, 44 h | Potency, µM (highest dose often 41.8 µM), actives largely listed as inhibitors | 340,000 tested, 3.4% active | AID 651820; active = well fitted inhibition curve with a large enough effect; inconclusive = small, poorly fitted or top-dose-only effect, or another doubt; inactive = no such curve, though single readings can be large or run the other way
#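 After 44 h co-culture of compound, cells and HCVcc-Cre (~0.5 moi), substrate is added for 15 min at room temperature and luciferase measured over 15 sec. Cells were seeded at 1,000/well and pre-cultured 4 h.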
# VACV Venus inh: inhibitors of vaccinia virus (Venus reporter) | Vaccinia virus Venus reporter expression, fluorescence | Potency, µM (top dose mostly 36.5 µM), usual class: inhibitors | 330,000 tested, 0.46% active | AID 720580; calls by dose curve; tested in A549 cells; note: nearly all actives have a fitted effect of over 30% in size
# HCMV inh: blocks human cytomegalovirus replication; 410,000 tested, 4.5% active; activity change, negative = inhibition, % at 57.5 µM; AID 1259415; HFF cells, HCMV-luciferase reporter, 72 h; hits give low values; in the data active = activity change below about -60%; inconclusive = no clear call, values can overlap the other calls; inactive = above about -39%
#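 Two compound doses tested in HFFs infected with HCMV-luciferase, MOI 1 PFU/cell, 72 h at 37C. Lysate luminescence read with OneGlo; data normalized against buffer-only and 10uM Salinomycin inhibitor controls.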
# FMDV inh: antivirals against foot and mouth disease virus | FMDV antiviral cell-based qHTS | 410,000 tested, 1.2% active | Potency, µM (top dose mostly 57.9 µM), hits mostly inhibitors; calls by dose curve; tested in HEK293T cells; note: read-out not given here; nearly all actives have a fitted effect of over 45% in size
# VACV mCherry inh: vaccinia inhibition (mCherry reporter) | Vaccinia virus mCherry reporter infection, fluorescence | Potency, µM (series often up to 36.5 µM), most hits filed as inhibitors | 310,000 tested, 0.63% active | AID 720579; calls by dose curve; tested in A549 cells; note: nearly all actives have a fitted effect of over 35% in size
# Hits are given with their value; i = inactive; ? = inconclusive; nt = not tested or not shown; [ ] = remark or other dose.
SMILES,HCV inh,VACV Venus inh,HCMV inh,FMDV inh,VACV mCherry inh
CCCSc1ncc(Cl)c(C(=O)Nc2ccc(S(=O)(=O)N3CCCCC3C)cc2)n1 (configuration not stated),nt,i,i,i,i
Cc1cc(C(=O)CN2C(=O)c3ccccc3S2(=O)=O)c(C)n1CC1CCCO1 (configuration not stated),i,i,-100,0.28µM,i
O=C(Nc1ccc(Cl)c(Cl)c1)Nc1nccs1,i,nt,-66.3,i,nt
CCOc1ccc(NC(=O)Cc2cccc3ccccc23)c([N+](=O)[O-])c1,i,i,-74,i,i
O=C(NC1CCCCC1NC(=O)c1ccco1)c1ccco1 (configuration not stated),i,i,i,i,i[1.46 µM]
C[n+]1ccc(/C=C/c2ccc(Br)cc2)cc1,?,?,-63,i,?
CCOC(=O)C1(Cc2cccc(OC)c2)CCN(C/C=C/c2ccc(OC)cc2)CC1,8.9µM,i,?,14µM,i
Cc1cc2nc(N=C(N)N)nc(C)c2cc1C,?,nt,-99,?,nt
COc1ccc(C)cc1NS(=O)(=O)c1ccc2c(c1)NC(=O)C(C)S2 (configuration not stated),i,nt,-77,i,nt
COc1ccc(C2CC(=O)Nc3c2c(C)nn3-c2nncc(-c3ccc(C)cc3)n2)c(OC)c1OC (configuration not stated),nt,?,i,i,?
Cc1c(OCC(=O)NC2CC(C)(C)NC(C)(C)C2)ccc2c1oc(=O)c1ccccc12,2µM,nt,i,i,nt
O=C(Nc1cccc(S(=O)(=O)N2CCCCCC2)c1)C1CCC1,i,i,i,i,i
Cc1ccc(S(=O)(=O)NC(CC(C)C)C(=O)NCC(c2ccco2)N2CCCCC2)cc1 (configuration not stated),i,nt,nt,10µM,nt
Cc1cc(C)nc(SCc2cn3ccccc3n2)n1,i,nt,-60,i,nt
CCCOc1ccc(/C=C/C(=O)Nc2ccc([N+](=O)[O-])cc2C)cc1OC,i,nt,-96,i,nt
NC(=S)NNc1cccc2cccnc12,?,i,i,i,i
Cc1cc(C(=O)CN2C(=O)NC(C)(c3ccccc3)C2=O)c(C)n1CC1CCCO1 (configuration not stated),i,i,nt,i,i
Cc1cccc(N2CCN(C(=O)c3ccc4nccnc4c3)CC2C)c1 (configuration not stated),i,i,i,i,?
COc1ccc(-c2nnc3n(CCc4ccccc4)c(=O)c4ccccc4n23)c(OC)c1,i,i,i,28µM,i
COc1ccccc1NC(=O)CN1C(=O)C2(SCC(=O)N2c2ccc(C)c(C)c2)c2ccccc21 (configuration not stated),nt,i,-72,?,i
COc1cccc(Cc2nc3ccccc3nc2SCC(=O)NCc2ccc(C)cc2)c1,nt,i,i,i,i
C(=C\c1ccnc2ccccc12)/c1cccnc1,nt,i,nt,nt,i
O=C(CN1C(=O)C2(SCC(=O)N2c2cccc(Cl)c2)c2ccccc21)NCCc1ccccc1 (configuration not stated),nt,i,i,i,i
O=[N+]([O-])c1ccc(/C=N/Nc2nc(N3CCCCCC3)nc(N3CCCCCC3)n2)o1,?,i,i,?,?
COc1ccc(C2C=C(c3ccc(F)cc3)Nc3nc(-c4ccc(Cl)cc4)nn32)cc1 (configuration not stated),nt,?,-101.4,?,?
SMILES,HCV inh,VACV Venus inh,HCMV inh,FMDV inh,VACV mCherry inh
CCO[C@H]1OC(C(=O)N2CCOCC2)=C[C@@H](c2coc3ccccc3c2=O)[C@@H]1CCCO,35µM,i,i,i,i
O=C(NC1CC1)C1CCN(S(=O)(=O)c2ccc(Cl)c([N+](=O)[O-])c2)CC1,13µM,nt,-103,?,nt
COc1cc(NC(=O)NC(C)c2c(-n3cccc3)sc3c2CCN(C)C3)cc(OC)c1 (configuration not stated),nt,i,i,i,i
COc1ccc(S(=O)(=O)NCc2ccc3c(c2)CCN3C(=O)c2ccc(C)cc2)cc1Cl,nt,i,i,i,i
O=C1c2ccccc2C(Cc2ccnc(F)c2)(Cc2ccnc(F)c2)c2ccccc21,nt,nt,nt,i,nt
CCCCC(=O)Nc1cccc(NC(=O)c2ccc(Br)cc2)c1,?,nt,i,i,nt
C/C=C/c1ccc(OCCCCOc2ccccc2C(C)=O)c(OC)c1,i,i,?,i,i

# Assay outcomes from PubChem BioAssay.
